Bioassay records: PubChem, several laboratories
This is a sample that favours compounds with a hit; in the whole collection about 7.4% have one here.
FXIIa inh mix: human factor XIIa inhibitors, primary screen, biochemical, pooled compound mixtures, fluorogenic substrate | Coagulation factor XII (Homo sapiens), P00748 | purified FXIIa | inhibition, % at 5 µM | 0.2% of 62,000 active | AID 684, 2007
DAT uptake mod: changed hDAT dopamine uptake under cocaine IC80, either direction, primary screen, cocaine antagonist project, cell-based, LLC-PK1 hDAT, [14C]-dopamine uptake, MLSMR; LLC-PK1 hDAT cells, [14C]-dopamine uptake with cocaine IC80; actives deviate in either direction; B-score at 10 µM; Sodium-dependent dopamine transporter (Homo sapiens), Q01959; 1.3% of 110,000 active;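 active = Z score or B-score, a plate-position-corrected score, falls beyond the plate's 99.7% confidence bounds, in either direction; inactive = both scores lie inside the 99.7% bounds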
FXIa mix inh: FXIa protease inhibitors in compound pools, primary screen, biochemical, 10-compound mixtures | Coagulation factor XI (Homo sapiens), P03951 | purified FXIa, fluorogenic substrate, pooled mixtures | inhibition, % at 5 µM | 0.19% of 62,000 active;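 note: each value is inhibition by a whole ten-compound pool holding the compound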
Target sequence (P03951 19-387 limits assumed): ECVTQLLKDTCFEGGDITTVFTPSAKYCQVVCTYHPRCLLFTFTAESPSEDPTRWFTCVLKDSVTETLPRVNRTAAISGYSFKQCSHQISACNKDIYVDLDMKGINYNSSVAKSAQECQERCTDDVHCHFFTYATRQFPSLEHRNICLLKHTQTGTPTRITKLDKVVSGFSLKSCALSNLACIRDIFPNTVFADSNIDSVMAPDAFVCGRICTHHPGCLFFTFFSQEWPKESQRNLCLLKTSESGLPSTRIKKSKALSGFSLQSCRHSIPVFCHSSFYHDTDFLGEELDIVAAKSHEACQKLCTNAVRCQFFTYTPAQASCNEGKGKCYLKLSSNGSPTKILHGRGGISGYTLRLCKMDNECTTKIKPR
Target sequence (P03951 388-625 limits assumed): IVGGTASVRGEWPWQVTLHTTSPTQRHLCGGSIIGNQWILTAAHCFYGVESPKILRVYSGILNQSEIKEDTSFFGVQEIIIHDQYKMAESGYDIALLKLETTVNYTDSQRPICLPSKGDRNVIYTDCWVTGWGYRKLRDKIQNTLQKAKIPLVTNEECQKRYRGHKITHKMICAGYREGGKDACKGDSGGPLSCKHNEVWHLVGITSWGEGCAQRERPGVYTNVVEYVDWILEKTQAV
M1 ag: M1 muscarinic receptor agonists, primary screen, CHO-M1 cells, Fluo-4 calcium, agonist mode; Muscarinic acetylcholine receptor M1; Fluo-4 calcium fluorescence; stronger effect = higher value; B-score at 10 µM; 3% of 64,000 active; AID 626, 2007;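 active = fluorescence rise, raw or as B-score row- and column-corrected plate score, outside the 99.7% band of its plate's samples, either direction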
M1 antagonist: antagonists of rat M1 muscarinic receptor. Muscarinic acetylcholine receptor M1 (Rattus norvegicus), P08482. CHO-M1 cells, Fluo-4 calcium, ACh EC80 antagonist mode; stronger effect = lower value. B-score at 10 µM. 3.4% of 64,000 active. AID 628, 2007;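 active = calcium fluorescence response, raw or row-and-column corrected B-score, differing from the plate sample mean either way at a set confidence level, mostly lower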
D1 allo mod: D1 CRE-luciferase signal change, two-sided – cell-based, HEK293 D1, dopamine EC30, D1 allosteric modulator project, primary screen | D(1A) dopamine receptor (Homo sapiens), P21728 | dopamine EC30 potentiation; actives deviate in either direction | B-score at 10 µM | 5.9% of 58,000 active | AID 641, 2007;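 active = luminescence count or its row- and column-corrected plate score outside the 99.7% band of the plate's sample wells, on either side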
M1 antag confirm: rat M1 muscarinic receptor antagonists, confirmation, CHO cells, Fluo-4 calcium, duplicate; 43% of 1,700 active; AID 677, 2007; calcium response (max-min fluorescence) at 10 µM; ACh EC80 antagonism; stronger effect = lower value; shares compounds with M1 antagonist;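 active = calcium response below the same-plate mean of wells given acetylcholine alone at its 80%-effect dose, minus 3 SD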
mGluR4 antag: human mGluR4 response to M1 antagonist hits, M1 allosteric modulator project, cell-based, antagonist mode, secondary assay 1; shares compounds with M1 antagonist; CHO-mGluR4 calcium flux, Fluo-4 fluorescence, glutamate EC80; stronger effect = lower value; fluorescence response (max-min) at 10 µM; 0.9% of 1,700 active; AID 678, 2007;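 active = fluorescence response below the plate's average for near-maximal glutamate wells, less 3 SD of those wells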;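 note: raw unnormalized fluorescence span taken in the window right after glutamate addition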
D1 PAM confirm: D1 receptor positive allosteric modulators, retest, confirmation, cell-based, HEK293 D1, CRE-luciferase, duplicate; shares compounds with D1 allo mod; dopamine EC30 potentiation; stronger effect = higher value; luminescence at 10 µM; 88% of 2,200 active;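 active = luminescence in either of two replicates above the same-plate mean plus 3 SD of the low-dose dopamine control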
D1 ag no DA: D1 receptor agonism without dopamine, confirmation, mechanism study for D1 allosteric modulator project, cell-based, HEK293 D1, CRE-luciferase, secondary assay 1; shares compounds with D1 allo mod; luminescence, no dopamine; stronger effect = higher value; luminescence at 10 µM; 0.8% of 1,900 active; AID 646, 2007; in the data active = luminescence above about 3900
Isoprot counter: isoproterenol response counter-screen activity for D1 modulators. 63% of 2,200 active. calls only at 10 µM. shares compounds with D1 allo mod. HEK293 D1 CRE-luciferase, isoproterenol EC30 counter-screen. AID 647;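 active = luminescence in either replicate above plate mean of wells with a partly effective reference agonist dose plus 3 SD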;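 note: isoproterenol raises cAMP through native beta-adrenoceptor Gs so signal bypasses D1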
Each line names hits and unclear results; the compound was inactive in the other large screens (follow-up assays come after a bar, where shown). Cut-off read from the data, not from the text of the source, unless noted: active = inhibition above about 20% (passing the limit was not always enough); inactive = the rest.

CC(NC(=O)c1ccc(F)cc1)c1nc2ccccc2n1Cc1ccccc1F (configuration not stated)	none (no result: FXIIa inh mix, FXIa mix inh, M1 ag, M1 antagonist, D1 allo mod)
Cc1cc(-c2nnc3sc(C4CCCCC4)nn23)n[nH]1	M1 antagonist -0.135, D1 allo mod 7.81 | M1 antag confirm inactive | mGluR4 antag inactive | D1 PAM confirm 14928 | Isoprot counter active
CC1CCN(CCNC(=O)CN(C)S(=O)(=O)c2cccc3nsnc23)CC1	none
CN1CCC(NC(=O)Cc2c(F)cccc2Cl)CC1	none (no result: DAT uptake mod)
CCOc1nc(C#N)nc(N2CCCCC2)n1	M1 antagonist -1.2, D1 allo mod 2.56 | M1 antag confirm 430 | mGluR4 antag inactive | D1 PAM confirm 10912 | D1 ag no DA inactive | Isoprot counter active
COc1ccc(N2CCN(C(=O)c3ccc(OCC4CCCO4)cc3)CC2)cc1 (configuration not stated)	none
Cc1cc(C)c2nc(N3CCC(C(=O)N4CCCC4)CC3)sc2c1	M1 antagonist -8, D1 allo mod 3.51 | M1 antag confirm 233 | mGluR4 antag inactive | D1 PAM confirm inactive | D1 ag no DA inactive | Isoprot counter inactive
O=c1c2ccccc2n(Cc2ccc(F)cc2)c(=O)n1C1CCCC1	M1 antagonist -14.3, D1 allo mod 4.87 | M1 antag confirm inactive | mGluR4 antag inactive | D1 PAM confirm 9856 | D1 ag no DA inactive | Isoprot counter active
CCN(CC)CCOc1c(Br)ccc2c1sc1nc3n(c(=O)c12)CCC3	M1 antagonist -11.2, D1 allo mod 2.66 | M1 antag confirm 130 | mGluR4 antag inactive | D1 PAM confirm 8312 | D1 ag no DA inactive | Isoprot counter inactive
CCOC(=O)c1oc2ccc(Br)cc2c1NC(=O)CN1CCN(C)CC1	M1 antagonist -2.91, D1 allo mod 5.74 | M1 antag confirm 450 | mGluR4 antag inactive | D1 PAM confirm 5896 | D1 ag no DA inactive | Isoprot counter inactive
COc1ccc(CSc2nnc(SCc3ccc([N+](=O)[O-])cc3)s2)cc1	none (no result: FXIIa inh mix, FXIa mix inh, M1 ag, M1 antagonist, D1 allo mod)
CCC(=O)N1c2ccc(S(=O)(=O)CCC(=O)N3CCn4c3nc3ccccc34)cc2CC1C (configuration not stated)	M1 antagonist -3.3, D1 allo mod 3.9 | M1 antag confirm inactive | mGluR4 antag inactive | D1 PAM confirm 12244 | D1 ag no DA inactive | Isoprot counter active
CC(C)(C)NS(=O)(=O)c1ccc(NS(=O)(=O)Cc2ccccc2)cc1	none (no result: FXIIa inh mix, FXIa mix inh, M1 ag, M1 antagonist, D1 allo mod)
CCOC(=O)CSc1nnc(CSc2nc(N)c3c(C)c(C)sc3n2)n1-c1ccccc1	none (no result: DAT uptake mod, M1 ag, M1 antagonist, D1 allo mod)
O=C(CC1Oc2ccccc2NC1=O)NC1CCCC1 (configuration not stated)	none
N#Cc1ccccc1NC(=O)c1ccc(-c2ccccc2Cl)o1	none
CCOc1ccc(NC(=O)c2cccc3c2C(=O)N(Cc2cccnc2)C3)cc1	none
O=S(=O)(NCCCc1ccccc1)c1ccccc1	none (no result: FXIIa inh mix, FXIa mix inh, M1 ag, M1 antagonist, D1 allo mod)
